In PubChem BioAssay (NCI):
About 83,000 compounds went through this panel and 20% of them were active in at least one assay; those are over-represented in the sample as a whole.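 Activity criterion: percent growth below 10, measured after cells in 96-well plates were exposed to a single compound concentration for 48 hours.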 Values without a mark were called inactive. Active and inactive are the calls of the source.

Key:
Assay in all cases: NCI-60 one-dose screen, 48 h (100 = growth as untreated, 0 = no growth, -100 = all killed)
Conditions in all cases: 10 µM unless noted
T-47D breast = tested on: T-47D breast
BT-549 breast = tested on: BT-549 breast
MDA-MB-435 melanoma = tested on: MDA-MB-435 melanoma
SW-620 colon = tested on: SW-620 colon
MCF7 breast = tested on: MCF7 breast
HCT-116 colon = tested on: HCT-116 colon
HCC-2998 colon = tested on: HCC-2998 colon
KM12 colon = tested on: KM12 colon

| Compound | growth (T-47D breast) | growth (BT-549 breast) | growth (MDA-MB-435 melanoma) | growth (SW-620 colon) | growth (MCF7 breast) | growth (HCT-116 colon) | growth (HCC-2998 colon) | growth (KM12 colon) |
| --- | --- | --- | --- | --- | --- | --- | --- | --- |
| COc1cc(N2C(=O)C=CC2=O)ccc1N1C(=O)C=CC1=O | 77.4% | 95.3% | 109% | 85.4% | 98.8% | 107% | 114% | 109% |
| CCCCN(CCCC)CCCNc1c2c(nc3ccc(Cl)cc13)CCCC2 | 95.7% | 108% | 103% | 82.3% | 89.6% | 57.6% | 82.8% | 99.7% |
| Cc1nn(-c2ccccc2)c(N)c1N=C1NC(=O)/C(=C/c2ccc(Cl)cc2)S1 | 74.4% | 75.8% | 66.9% | 82.2% | 70.9% | 83.6% | 121% | 78.3% |
| CC(C)(C)C(=O)OCOP(=O)(OCOC(=O)C(C)(C)C)C1CC(O)N(O)C1=O (configuration not stated) | 36% | -8.94% (active) | 68.5% | 39.1% | 15.3% | 20.9% | 38.1% | 33.3% |
| O=C1/C(=C\c2cn(-c3nc(N4CCOCC4)nc(N4CCOCC4)n3)c3ccccc23)c2ccccc2N1c1c(Cl)cccc1Cl | 45.5% | 39.1% | 83.5% | 84.5% | 50.6% | 71.6% | 75.5% | 88.5% |
| Cc1ccnc2c(NC(C)CCCN)cc(O)c(O)c12 (configuration not stated) | 106% | 92.1% | 103% | 100% | 31.5% | 99.7% | 91.6% | 109% |
| CCCC[N+](C)(N)CCCC | 87.9% | 90.9% | 102% | 101% | 97.7% | 97.7% | 111% | 105% |
| CCOC(=O)c1c(C)oc2ncnc(Nc3ccc(NC(=O)Nc4ccc(CC)cc4)cc3)c12 | 78.3% | 84.5% | 102% | 113% | 94.9% | 78.8% | 114% | 103% |
| O=C(/C=C1\C(=O)N(Cc2ccccc2)c2ccccc21)c1ccc(OCCN2CCCCC2)cc1 | -56.3% (active) | 80.4% | 96.1% | -45.7% (active) | 3.98% (active) | -3.84% (active) | 93.8% | 80.6% |
| COc1cccc2c1n([O-])c1cccc(OC)c1[n+]2=O | 50.2% | 71.5% | 91.5% | 68% | 36.9% | 48.5% | -4.2% (active) | 73.3% |
| N#CCc1ncc(-c2ccc(C(F)(F)F)cc2)c(NC2CCCCCC2)n1 | 20.7% [100 µM] | 9.45% [100 µM] (active) | 0.369% [100 µM] (active) | 19% [100 µM] | 18.4% [100 µM] | 8.09% [100 µM] (active) | 38.1% [100 µM] | 8.14% [100 µM] (active) |
| CCCCCCCCCCCCCCCCCC(=O)Nc1ccc(O)cc1 | 93.6% | 62.8% | 107% | 98.6% | 98.9% | 106% | 120% | 100% |
| Clc1ccc(I)c2ccccc12 | 96.8% | 94.6% | 108% | 107% | 95.8% | 97.4% | 107% | 110% |
| CCOC(=O)c1c(C)oc2ncnc(Nc3ccc(NC(=O)Nc4cccc(Cl)c4)cc3)c12 | 1.99% (active) | 61.6% | 65.8% | 88.7% | 43.3% | 50.8% | 105% | 61% |
| CCCCCCCCCCCCOC(=O)/C=C\C(=O)NC(N)=O | 80.3% | 67.7% | 84.7% | 91.2% | 64.3% | 68.2% | 110% | 95.4% |
| C=C(NC(=O)[C@H](C(C)C)N(C)c1cccc2[nH]ccc12)C(=O)OC | 95.4% | 95.3% | 102% | 110% | 99.6% | 94.1% | 113% | 109% |
| COc1ccc(CN2C(=O)/C(=C\C(=O)c3ccc(OCCN4CCCCC4)cc3)c3ccccc32)cc1 | 15.5% | 81.5% | 95% | -39.9% (active) | 20.3% | 4.2% (active) | 94.9% | 89% |
| O=C(/C=C\c1ccc(NCc2ccc(C(=O)O)cc2)cc1)CCl | -22.8% (active) | 64.3% | 89.5% | 3.72% (active) | 24% | -15.3% (active) | 97.5% | 98.2% |
| CC(C)OC(=O)Nn1cnc2ccccc21 | 114% | 116% | 110% | 111% | 120% | 87.4% | 105% | 114% |
| COC(=O)[C@H](Cc1cn(C)cn1)NC(=O)[C@H](CC(=O)OCc1ccccc1)NC(=O)Nc1cc(C(F)(F)F)cc(C(F)(F)F)c1 | -62.1% [100 µM] (active) | -96.6% [100 µM] (active) | -91.9% [100 µM] (active) | -59.2% [100 µM] (active) | -60.5% [100 µM] (active) | -97.9% [100 µM] (active) | -91.5% [100 µM] (active) | -89.8% [100 µM] (active) |
| CC(C)(C)C(=O)CCCCCCCC/C=C/CCCC(O)c1ccco1 (configuration not stated) | 104% | 105% | 113% | 113% | 105% | 109% | 88.6% | 113% |
| N=C(c1ccccc1)N(Cc1ccccc1)Cc1ccccc1 | 94.8% | 93.2% | 77.6% | 89.4% | 87.5% | 57.3% | 106% | 101% |
| CCOC(=O)CSSCC(=O)OCC | 94.4% | 110% | 99.4% | 111% | 95.2% | 108% | 108% | 105% |
| COC1(OC)N=C(N)C2(C#N)C3(C(=O)Nc4ccccc43)C12C#N (configuration not stated) | 95.8% | 62.5% | 91.7% | 94.9% | 86.7% | 81.6% | 103% | 101% |
